Our source for the binding signal values is article PMC7862700, “An all-to-all approach to the identification of sequence-specific readers for epigenetic DNA modifications on cytosine”.

Holding throughout (test): DAPPL (digital affinity profiling via proximity ligation, sequencing); 10 mM Tris-HCl pH 7.5, 50 mM NaCl, 1 mM DTT, 4% glycerol, room temperature, 30 min; GST-TFs on glutathione beads, 16-mer random dsDNA library, 0.1% formaldehyde crosslink after washing; high values mean tight binding
Settings in all cases: protein: recombinant; tags: N-terminal GST; dsDNA, one strand shown

The target of one assay is T1, ELK1 (Homo sapiens, UniProt P19419 1-428).
T1 sequence: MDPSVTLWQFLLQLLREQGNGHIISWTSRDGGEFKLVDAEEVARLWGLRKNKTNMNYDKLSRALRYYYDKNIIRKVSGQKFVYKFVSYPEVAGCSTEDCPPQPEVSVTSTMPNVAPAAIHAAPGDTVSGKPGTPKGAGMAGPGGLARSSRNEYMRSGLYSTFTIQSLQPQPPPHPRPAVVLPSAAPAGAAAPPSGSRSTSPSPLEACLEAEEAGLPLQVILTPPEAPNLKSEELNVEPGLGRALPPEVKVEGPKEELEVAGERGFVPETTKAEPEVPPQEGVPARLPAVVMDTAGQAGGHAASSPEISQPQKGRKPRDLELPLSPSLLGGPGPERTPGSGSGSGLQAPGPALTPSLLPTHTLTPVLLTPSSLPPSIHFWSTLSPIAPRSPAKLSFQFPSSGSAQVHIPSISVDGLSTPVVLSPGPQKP
In short, it runs like this:
(§1)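 A tag-only sample was pooled with DNA-barcoded human transcription factors that had been expressed in yeast as GST fusions and captured on glutathione beads. The pools were incubated for 30 min at room temperature with 200 nmole of a random double-stranded 16-mer DNA library in Tris/NaCl/DTT/glycerol buffer, then washed, crosslinked with 0.1% formaldehyde, proximity-ligated (BsaI/T4 ligase, 1 h, 37 °C), PCR-amplified and sequenced on an Illumina NextSeq500. Binding signal is each hexamer's read frequency for a factor divided by its frequency for the tag-only sample.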

The target of the next assay is T2, GABPA (Homo sapiens, UniProt Q06546 1-454).
T2 sequence: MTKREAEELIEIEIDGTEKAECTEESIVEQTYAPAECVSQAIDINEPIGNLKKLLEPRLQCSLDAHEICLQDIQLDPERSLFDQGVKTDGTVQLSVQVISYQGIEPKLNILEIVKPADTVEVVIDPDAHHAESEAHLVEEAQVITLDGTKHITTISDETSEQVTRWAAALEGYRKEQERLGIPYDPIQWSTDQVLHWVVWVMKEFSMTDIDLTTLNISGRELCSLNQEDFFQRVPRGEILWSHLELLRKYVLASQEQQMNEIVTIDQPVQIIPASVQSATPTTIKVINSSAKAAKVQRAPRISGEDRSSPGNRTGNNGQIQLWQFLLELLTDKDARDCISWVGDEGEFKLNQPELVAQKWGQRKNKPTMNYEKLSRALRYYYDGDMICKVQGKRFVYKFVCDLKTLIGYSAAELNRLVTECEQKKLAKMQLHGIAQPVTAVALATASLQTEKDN
In short, it runs like this: as §1

For the next assay, the target named is T3, ERG (Homo sapiens, UniProt P11308 1-479).
T3 sequence: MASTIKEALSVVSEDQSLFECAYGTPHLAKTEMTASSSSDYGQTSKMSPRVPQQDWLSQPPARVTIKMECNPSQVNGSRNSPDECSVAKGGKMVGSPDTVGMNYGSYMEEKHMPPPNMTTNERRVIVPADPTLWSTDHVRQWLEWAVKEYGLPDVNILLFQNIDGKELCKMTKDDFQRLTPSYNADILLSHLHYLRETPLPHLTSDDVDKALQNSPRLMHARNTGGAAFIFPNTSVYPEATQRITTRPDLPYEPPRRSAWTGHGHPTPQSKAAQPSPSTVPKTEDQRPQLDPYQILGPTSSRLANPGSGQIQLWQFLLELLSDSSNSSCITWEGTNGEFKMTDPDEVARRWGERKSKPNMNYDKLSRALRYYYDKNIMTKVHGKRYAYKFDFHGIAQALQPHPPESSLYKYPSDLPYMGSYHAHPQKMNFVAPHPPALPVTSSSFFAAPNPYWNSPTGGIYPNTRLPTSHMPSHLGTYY
The essentials: as §1

In another assay the target is ELF1 (Homo sapiens, UniProt P32519 1-619). In short, it runs like this:
as §1

The next assay concerns the target T4, EHF (Homo sapiens, UniProt Q9NZC4 1-300).
T4 sequence: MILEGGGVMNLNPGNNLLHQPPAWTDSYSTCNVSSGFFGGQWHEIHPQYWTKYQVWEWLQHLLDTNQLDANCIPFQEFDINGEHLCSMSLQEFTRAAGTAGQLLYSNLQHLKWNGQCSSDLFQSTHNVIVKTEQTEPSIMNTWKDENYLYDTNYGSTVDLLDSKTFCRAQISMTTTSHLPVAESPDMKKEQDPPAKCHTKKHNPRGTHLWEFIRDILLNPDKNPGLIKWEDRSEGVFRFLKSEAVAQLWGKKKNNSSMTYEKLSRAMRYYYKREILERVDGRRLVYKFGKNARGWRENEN
The essentials: as §1

In the next assay the target is SPIB (Homo sapiens, UniProt Q01892 1-262). In short, it runs like this:
as §1

The target of another assay is T5, ELK3 (Homo sapiens, UniProt P41970 1-407).
T5 sequence: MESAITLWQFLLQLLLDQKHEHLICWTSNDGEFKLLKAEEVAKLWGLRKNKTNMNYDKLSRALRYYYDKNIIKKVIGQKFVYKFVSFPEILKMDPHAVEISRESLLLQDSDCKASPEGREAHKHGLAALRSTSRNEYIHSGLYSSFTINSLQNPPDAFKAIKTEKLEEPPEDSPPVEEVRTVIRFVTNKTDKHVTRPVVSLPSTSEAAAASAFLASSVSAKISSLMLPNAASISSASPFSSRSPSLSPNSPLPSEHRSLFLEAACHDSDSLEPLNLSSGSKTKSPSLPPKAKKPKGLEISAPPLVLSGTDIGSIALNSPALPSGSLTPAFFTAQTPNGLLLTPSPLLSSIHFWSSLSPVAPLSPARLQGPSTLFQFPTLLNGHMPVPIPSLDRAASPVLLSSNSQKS
The essentials: as §1

For another assay, the target named is T6, SPIC (Homo sapiens, UniProt Q8N5J4 1-248).
T6 sequence: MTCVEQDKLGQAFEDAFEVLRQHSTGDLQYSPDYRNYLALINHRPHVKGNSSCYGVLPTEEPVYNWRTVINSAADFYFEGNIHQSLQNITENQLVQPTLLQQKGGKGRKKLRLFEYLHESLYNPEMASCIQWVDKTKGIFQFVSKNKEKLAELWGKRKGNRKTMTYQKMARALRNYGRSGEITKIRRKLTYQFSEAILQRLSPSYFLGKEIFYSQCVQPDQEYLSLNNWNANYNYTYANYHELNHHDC
In short, it runs like this: as §1

For another assay, the target named is ELF4 (Homo sapiens, UniProt Q99607 1-663). In short, it runs like this:
as §1

Sequence of ELF1 (P32519 whole entry): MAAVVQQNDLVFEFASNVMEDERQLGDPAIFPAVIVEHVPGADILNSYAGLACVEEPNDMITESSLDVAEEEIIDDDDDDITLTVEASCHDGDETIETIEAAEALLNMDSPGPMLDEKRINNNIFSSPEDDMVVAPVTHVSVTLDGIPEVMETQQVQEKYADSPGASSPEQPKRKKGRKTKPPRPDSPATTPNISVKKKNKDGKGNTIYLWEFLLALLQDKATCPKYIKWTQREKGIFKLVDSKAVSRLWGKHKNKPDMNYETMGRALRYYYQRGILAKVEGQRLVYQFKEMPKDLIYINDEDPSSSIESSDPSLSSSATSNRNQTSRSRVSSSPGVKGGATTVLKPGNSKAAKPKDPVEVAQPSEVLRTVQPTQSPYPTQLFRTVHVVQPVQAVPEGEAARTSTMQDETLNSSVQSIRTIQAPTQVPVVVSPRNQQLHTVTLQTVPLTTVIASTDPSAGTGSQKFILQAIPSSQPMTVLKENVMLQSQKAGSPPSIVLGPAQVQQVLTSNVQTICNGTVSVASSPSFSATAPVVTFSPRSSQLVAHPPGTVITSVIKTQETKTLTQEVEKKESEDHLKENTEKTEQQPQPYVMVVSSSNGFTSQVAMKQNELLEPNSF
Sequence of ELF4 (Q99607 whole entry): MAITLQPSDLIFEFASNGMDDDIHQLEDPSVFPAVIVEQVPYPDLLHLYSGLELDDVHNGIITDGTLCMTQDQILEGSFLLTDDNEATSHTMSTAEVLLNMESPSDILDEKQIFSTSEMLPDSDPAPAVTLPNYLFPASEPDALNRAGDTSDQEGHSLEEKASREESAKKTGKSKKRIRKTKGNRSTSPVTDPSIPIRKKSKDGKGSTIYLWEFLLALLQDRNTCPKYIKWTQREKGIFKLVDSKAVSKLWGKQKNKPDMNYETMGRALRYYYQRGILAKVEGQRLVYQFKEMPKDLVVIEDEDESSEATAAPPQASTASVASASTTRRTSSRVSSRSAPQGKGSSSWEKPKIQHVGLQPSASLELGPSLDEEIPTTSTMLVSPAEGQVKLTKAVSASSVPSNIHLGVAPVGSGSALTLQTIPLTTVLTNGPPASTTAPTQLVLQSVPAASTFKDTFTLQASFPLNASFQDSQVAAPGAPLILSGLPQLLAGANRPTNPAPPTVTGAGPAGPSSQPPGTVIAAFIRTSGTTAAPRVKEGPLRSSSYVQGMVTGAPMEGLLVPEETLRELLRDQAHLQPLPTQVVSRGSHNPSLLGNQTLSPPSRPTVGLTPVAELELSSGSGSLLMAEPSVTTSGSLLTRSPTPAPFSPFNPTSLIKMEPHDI
Sequence of SPIB (Q01892 whole entry): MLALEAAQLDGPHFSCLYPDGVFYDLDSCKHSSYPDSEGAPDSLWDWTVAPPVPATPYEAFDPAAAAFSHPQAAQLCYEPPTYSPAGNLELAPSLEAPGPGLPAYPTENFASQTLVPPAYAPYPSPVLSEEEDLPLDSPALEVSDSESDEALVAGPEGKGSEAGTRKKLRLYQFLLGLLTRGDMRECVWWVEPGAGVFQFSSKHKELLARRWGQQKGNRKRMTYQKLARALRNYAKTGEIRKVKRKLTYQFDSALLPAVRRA

As for TTAGAT, the binding signal with ELK1 is 1.16 fold enrichment (6-mer frequency, TF over GST control); with GABPA, 1.06 fold enrichment (6-mer frequency, TF over GST control); in the assay with ERG, 1.04 fold enrichment (6-mer frequency, TF over GST control); with ELF1, 1.03 fold enrichment (6-mer frequency, TF over GST control); in the assay with EHF, 1.13 fold enrichment (6-mer frequency, TF over GST control); with SPIB, 1.05 fold enrichment (6-mer frequency, TF over GST control). The binding signal with ELK3 is 1.09 fold enrichment (6-mer frequency, TF over GST control); in the assay with SPIC, 1.04 fold enrichment (6-mer frequency, TF over GST control); with ELF4, 1.12 fold enrichment (6-mer frequency, TF over GST control).
